SRC2 TRFRET art = TR-FRET signal artefacts, primary screen, artefact control for PPARgamma SRC-2 agonist project, biochemical | TR-FRET artefact counter-screen; hits give high values | TR-FRET ratio at 8 µM | hit rate 0.4% among 200,000 | AID 1049, 2008
SRC3 TRFRET art = TR-FRET detection interference compounds, artefact control for PPARgamma SRC-3 recruitment agonists, biochemical, TR-FRET ratio. TR-FRET artefact counter-screen, PPARgamma/SRC-3 format; hits give high values. TR-FRET ratio at 8 µM. AID 1048, 2008. hit rate 0.39% among 99,000
PPARg SRC1 recr = PPARgamma agonists recruiting SRC-1 coactivator, primary screen, biochemical. Peroxisome proliferator-activated receptor gamma (Homo sapiens), P37231. activation, % at 8 µM. AID 631, 2007. PPARgamma-SRC-1 coactivator recruitment biochemical assay. hit rate 0.41% among 200,000; in the data active means activation above about 19%;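 further: 0% = DMSO and 100% = reference agonist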
SRC1 TRFRET art = TR-FRET detection interference compounds, primary screen, artefact control for PPARgamma SRC-1 recruitment agonists, biochemical, TR-FRET emission ratio | TR-FRET detection artefact counter-screen; hits give high values | TR-FRET ratio at 8 µM | hit rate 0.34% among 99,000; in the data active means TR-FRET ratio above about 2300
PPARg SRC2 recr = agonists of PPARg-SRC-2 recruitment, primary screen, biochemical, HTS. PPARgamma LBD-SRC-2 recruitment. hit rate 0.34% among 200,000. AID 1032, 2008. activation, % at 8 µM; in the data active means activation above about 22%;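 further: 0% = vehicle and 100% = reference agonist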
PPARg SRC-3 ag = PPARgamma agonists recruiting SRC-3 coactivator, primary screen, biochemical; biochemical PPARgamma/SRC-3 coactivator recruitment assay; Peroxisome proliferator-activated receptor gamma (Homo sapiens), P37231; AID 731, 2007; activation, % at 8 µM; hit rate 0.26% among 200,000; in the data active means activation above about 23%;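 further: 0% = DMSO and 100% = reference agonist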
PPARg SRC2 ag = agonists of PPARgamma SRC-2 coactivator recruitment, confirmation, biochemical, HTS; hit rate 52% among 790; biochemical SRC-2 recruitment by PPARgamma; activation, % at 8 µM; shares compounds with PPARg SRC-3 ag; in the data active means activation above about 22%;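 further: 0% = vehicle alone and 100% = reference agonist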
PPARg SRC1 conf = PPARgamma agonists recruiting SRC-1 coactivator, confirmation, biochemical; shares compounds with PPARg SRC-3 ag; PPARgamma–SRC-1 coactivator recruitment biochemical assay; hit rate 43% among 790; activation, % at 8 µM; in the data active means activation above about 20%;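 further: 0% = vehicle wells and 100% = reference agonist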
PPARg SRC3 conf = PPARgamma-driven SRC-3 coactivator recruitment agonists, confirmation, biochemical; shares compounds with PPARg SRC-3 ag; biochemical PPARgamma-SRC-3 coactivator recruitment, agonist mode; activation, % at 8 µM; hit rate 29% among 790; AID 1301, 2008; in the data active means activation above about 24%;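 further: 0% = vehicle wells and 100% = reference agonist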
* = called active by the depositor; x = not tested or not shown. Rows were chosen to be rich in hits. Some 0.9% of all compounds tested hit in one or more screens of this group. Unless noted, no stated cut-off is given here; in the data, active means TR-FRET ratio above about 2000; inactive means the rest.

SMILES | SRC2 TRFRET art | SRC3 TRFRET art | PPARg SRC1 recr | SRC1 TRFRET art | PPARg SRC2 recr | PPARg SRC-3 ag | PPARg SRC2 ag | PPARg SRC1 conf | PPARg SRC3 conf
CCCCOC(=O)CNc1n[nH]c(=S)[nH]c1=O | 2722* | x | 47.9* | x | 66.2* | 95.1* | 80.2* | 61.5* | 54.7*
O=C(Nc1ccccc1)c1ccc(-c2ccccc2)s1 | 2178* | 2060* | 39.4* | 2787* | 38.5* | 16.9 | 43.5* | 34.6* | 26.2*
O=C(c1cc(COc2ccc(F)cc2Cl)on1)N1CCC(OCc2cccnc2)CC1 | 1728 | 1604 | 9.4 | 2026 | 4.0 | 4.1 | x | x | x
COc1ccccc1Cn1c(=O)c2ccccc2n2c(SCc3csc(C)n3)nnc12 | 1535 | 1479 | -1.6 | 1673 | 1.9 | -1.3 | x | x | x
Cc1ccc(C(=O)C(c2ccccc2)N2Cc3ccccc3C2=N)cc1 (stereo not given) | 1515 | 1498 | -7.9 | 1599 | 4.1 | 1.6 | x | x | x
O=C(O)c1ccc2c3c(cccc13)C(=O)N(c1ccccc1)C2=O | 1684 | 1701 | 5.4 | 1776 | -4.2 | -5.0 | x | x | x
NC(=O)CSc1nc2scc(-c3ccco3)c2c(=O)n1-c1ccccc1 | 1825 | x | 14.6 | x | 15.5 | 4.5 | x | x | x
CNc1ncnc2sc(-c3ccccc3)cc12 | 1590 | 1461 | -1.9 | 2133 | -4.7 | -0.3 | x | x | x
O=C(Nc1cc(SCC(O)CO)cc([N+](=O)[O-])c1)c1ccc(-n2cnnn2)cc1 (stereo not given) | 1611 | 1435 | 61.6* | 1703 | 58.7* | 27.9* | 10.2 | 2.8 | 2.5
CCCSc1nc2c(c(=O)[nH]c(=O)n2C)n1C | 1609 | x | 21.4* | x | 9.8 | 15.1 | 0.6 | 0.5 | 0.7
O=C(CSc1ncnc2c1oc1ccccc12)OCc1ccccc1 | 2399* | x | 45.8* | x | 55.2* | 41.8* | 40.6* | 34.3* | 28.8*
CC/C(Cc1ccccc1)=N\NC(=O)c1cc([N+](=O)[O-])cc([N+](=O)[O-])c1 | 1603 | 1728 | 3.4 | 1542 | -2.6 | 4.2 | x | x | x
Cc1cc(Br)c2nc3c(c(C(=O)O)c2c1)CCCCC3 | 4070* | 4157* | 53.0* | 3214* | 97.5* | 50.2* | 67.0* | 43.3* | 46.9*
CCN1CC(CN(C)Cc2nc(-c3ccc(C(F)(F)F)cc3)oc2C)CC1=O (stereo not given) | 1395 | 1493 | 5.0 | 1741 | 4.6 | 3.2 | x | x | x
CCOc1cc(/C=N/NC(=O)CCCC(=O)NC2CCCCC2)ccc1O | 1502 | 1549 | -2.5 | 1735 | 2.5 | -0.6 | x | x | x
CCn1c(=O)cc(SCC(=O)NCc2cccnc2)c2ccccc21 | 1938 | x | 20.6* | x | 18.0 | 2.3 | 19.5 | 13.6 | 11.5
CCOC(=O)c1sc(NC(=O)c2ccco2)nc1-c1ccccc1 | 1718 | x | 26.4* | x | 3.7 | 31.8* | 31.7* | 19.5 | 17.3
Cc1sccc1C1C(C#N)=C(N)SC(N)=C1C#N | 1861 | x | 10.3 | x | 22.1* | 33.5* | 3.5 | 0.9 | 5.0
CN(C)S(=O)(=O)c1cccc(NC(=O)CN2C(=O)NC(Cc3c[nH]c4ccccc34)C2=O)c1 (stereo not given) | 1496 | 1501 | -2.0 | 1624 | 1.7 | 6.0 | x | x | x
COc1ccccc1Cn1c(=O)c2ccccc2n2c(Sc3ncnc4sccc34)nnc12 | 3587* | x | 25.9* | x | 7.9 | 29.4* | 8.7 | 8.9 | 5.6
CCOC(=O)C1CCN(C(=O)CSc2c3c(nc4ccccc24)CCC3)CC1 | 1921 | 1925 | 17.1 | 1938 | 23.2* | 9.5 | 24.2* | 12.8 | 13.5
c1ccc(-c2nc(-c3cccs3)[nH]c2-c2ccccc2)cc1 | 1842 | x | 24.6* | x | 18.1 | 24.0 | 22.8* | 16.0 | 15.3

Assay outcomes as filed in PubChem.
